The sample as a whole holds a higher share of hits than the screen did.
MmCpn inh: inhibitors of Methanococcus maripaludis chaperonin TRiC (MmCpn); purified Mm-Cpn ATPase, ADP Transcreener TR-FRET; Potency, µM (top dose mostly 76.9 µM), actives largely listed as inhibitors; 330,000 tested, 0.031% active; AID 504842; note: nearly all actives have a fitted effect of over 80% in size
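ATPase turnover read by TR-FRET ADP competition (Eu cryptate antibody/ADP-d2, 665/590 nm): 10uM ATP final, 25nM Mm-CPN final, 30 min 37degC after 10-min compound preincubation, pH 7.4 Tris/KCl/MgCl2/DTT buffer.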
p53 reactivation: mutant p53 re-activation in reporter cells; H1299 p53-A138V BP100-luciferase reporter, luminescence, 24 h; Potency, µM (highest dose often 92.2 µM), hits mostly activators; 320,000 tested, 0.063% active; note: nearly all actives have a fitted effect of over 45% in size
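p53-null H1299 cells stably carrying temperature-sensitive p53-A138V and a BP100-luciferase reporter were pinned with compounds (4-point, 1:5 series) and held 24 hrs at 37 deg C. Luminescence was read 10 min after detection reagent.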
ClpP mod: qHTS Assay for Activators of ClpP. ATP-dependent Clp protease proteolytic subunit (Bacillus subtilis (strain 168)), P80244. purified B. subtilis ClpP, FRET peptide cleavage, 20 min. 340,000 tested, 1.9% active. Potency, µM (doses to about 57.5 µM); active = well fitted falling curve with a large enough effect; inconclusive = small, poorly fitted or top-dose-only effect; inactive = no such curve, though single readings can be large or run the other way; note: the source files actives as falling curves though it sought activators and does not explain the sign; nearly all actives have a fitted effect of over 65% in size
Target sequence (P80244 whole entry, looked up): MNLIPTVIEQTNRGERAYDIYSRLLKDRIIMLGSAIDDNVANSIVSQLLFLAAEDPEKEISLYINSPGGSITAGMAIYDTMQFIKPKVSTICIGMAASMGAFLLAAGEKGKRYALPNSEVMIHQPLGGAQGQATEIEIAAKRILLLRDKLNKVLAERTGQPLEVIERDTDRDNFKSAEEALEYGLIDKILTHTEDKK
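FRET quenching reversal measured ClpP activation: 10 microg/mL B. subtilis ClpP at pH 8 with the FRET-FV decapeptide, read at 430 nm after 320 nm excitation. The 20-min minus 0-min signal was scaled between DMSO/no-enzyme wells and ADEP (5.8 microM final).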
Eya2 phos inh: blocks the phosphatase activity of human Eya2; 330,000 tested, 0.006% active; recombinant Eya2, OMFP fluorescence dephosphorylation (OMFP is methylfluorescein phosphate); AID 488837; O00167; Potency, µM (highest dose often 76.9 µM), hits mostly inhibitors
Target sequence (O00167 whole entry, looked up): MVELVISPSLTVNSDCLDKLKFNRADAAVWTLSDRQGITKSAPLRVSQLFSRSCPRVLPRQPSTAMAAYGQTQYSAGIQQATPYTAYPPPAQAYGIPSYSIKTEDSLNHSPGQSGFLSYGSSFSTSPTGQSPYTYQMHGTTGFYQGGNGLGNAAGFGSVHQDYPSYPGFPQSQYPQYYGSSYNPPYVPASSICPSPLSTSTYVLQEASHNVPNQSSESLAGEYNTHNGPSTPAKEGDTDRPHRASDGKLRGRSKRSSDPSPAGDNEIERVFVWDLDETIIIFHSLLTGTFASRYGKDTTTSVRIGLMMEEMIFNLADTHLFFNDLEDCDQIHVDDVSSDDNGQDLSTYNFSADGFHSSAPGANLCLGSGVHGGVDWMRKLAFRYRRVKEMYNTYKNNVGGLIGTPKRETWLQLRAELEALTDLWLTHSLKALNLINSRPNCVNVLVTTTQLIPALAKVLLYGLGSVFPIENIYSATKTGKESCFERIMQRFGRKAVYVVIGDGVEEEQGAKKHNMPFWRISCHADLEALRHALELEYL
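Eya2 protein (added as 0.2 uM solution) was preincubated with compound for 10 min at ambient temperature in 50 mM HEPES pH 7.5, 50 mM NaCl, 5 uM MgCl2, 0.05% BSA, 1 mM DTT. OMFP (added at 50 uM) then reacted 10 min; fluorescence read at 485/525 nm.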
Integrin act MD: integrin-mediated muscular dystrophy alleviation activation | alpha7betagal myoblasts, beta-gal FDG fluorescence, 48 h | Potency, µM (doses to about 38.3 µM), usual class: activators | 350,000 tested, 0.064% active | AID 624291; note: nearly all actives have a fitted effect of over 60% in size
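Alpha7betagal+/- myoblasts (passage 13) were plated 16-24 hr, then exposed to compounds (1:260 dilution of DMSO stock) for 48 hours at 37C. After MPER lysis, β-galactosidase reporter activity was read as FDG fluorescence (ex 480/em 540) after 30 minutes.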
USP2a inh: inhibitors of human ubiquitin-specific protease USP2a; O75604; Potency, µM (highest dose often 38.3 µM), hits mostly inhibitors; 330,000 tested, 0.01% active; USP2 core, Ub-CHOP2 coupled fluorogenic reporter, 485/531
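Cell-free coupled assay: 10nM USP2 core preincubated 30min RT with compound in Tris-HCl pH 8.0/CaCl2/CHAPS buffer, then 25nM Ub-CHOP2 and 25nM reporter substrate; fluorescence (Ex 485/Em 531) read after 60min RT, normalized to NEM inhibition, concentration-response curves fitted.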
Of the large screens only hits and unclear results are named; the others gave an inactive call; ! = a repeat was not active. Unless noted, calls come from the whole dose curve; as a rule, active = well fitted curve in the direction sought with a large enough effect; inconclusive = small, poorly fitted or top-dose-only effect, or another doubt; inactive = no such curve, though single readings can be large; an effect the other way counts as inactive or inconclusive.

Cc1nc2c(c(C)c1CCC(=O)Nc1cccc(C(F)(F)F)c1)c(=O)n(C)c(=O)n2C	none (no result: MmCpn inh, p53 reactivation, Eya2 phos inh, Integrin act MD, USP2a inh)
COc1cc2c(=O)n(Cc3ccccc3)c(=O)n(CC(=O)NCc3ccco3)c2cc1OC	ClpP mod 16µM
CCN1CCN(CCCNC(=O)c2cc3c(=O)[nH]c4ccccc4c3s2)CC1	ClpP mod 8.9µM
CCCCN(CC)CCCNC(=O)c1cn(CC(C)C)c(=O)c2c1c1ccccc1n2C	ClpP mod 20µM!
Brc1c(-c2ccccc2)nc2n1Cc1ccccc1-2	p53 reactivation inconclusive, Eya2 phos inh inconclusive
COc1ccc(CN2CCNC(=O)C2CC(=O)NCCc2nc(C)c(C)s2)c(OC)c1 (centres undefined)	none (no result: ClpP mod)
COc1ccc(C2Nc3ccccc3C(=O)N2c2ccc(C)cc2)cc1Cn1cc([N+](=O)[O-])cn1 (centres undefined)	none
COc1ccc(C2Nc3ccccc3C(=O)N2c2ccc(C)cc2)cc1Cn1nnc2ccccc21 (centres undefined)	ClpP mod 31.6µM
COc1cccc(NC(=O)C(=O)NCC(c2cccnc2)N2CCN(c3ccccc3)CC2)c1 (centres undefined)	none (no result: MmCpn inh, p53 reactivation, Eya2 phos inh, Integrin act MD, USP2a inh)
C[C@@H](Nc1nc(Cl)nc2nc[nH]c12)c1ccccc1	none (no result: MmCpn inh, p53 reactivation, Eya2 phos inh, Integrin act MD, USP2a inh)
CCCSc1nnc2c(n1)OC(c1sccc1C)Nc1ccccc1-2 (centres undefined)	none (no result: MmCpn inh, p53 reactivation, Eya2 phos inh, Integrin act MD, USP2a inh)
CN1CC=C2C(C#N)=C(N)C(C#N)(C#N)C(CCc3ccccc3)C2C1 (centres undefined)	ClpP mod 28µM
CCOC(=O)c1c(Oc2ccc(C(C)=O)cc2)nnc(-c2ccccc2)c1-c1ccccc1	none (no result: MmCpn inh, p53 reactivation, Eya2 phos inh, Integrin act MD, USP2a inh)
CCOC(=O)c1sc2nc(CC(=O)OC)nc(NCCN(CC)CC)c2c1C	none
CCOc1ccc(-c2nc(C#N)c(N3CCN(CC)CC3)o2)cc1	ClpP mod 10µM
COc1ccc(-c2nc(C#N)c(NCc3ccc(C)cc3)o2)cc1OC	ClpP mod 32µM (no result: MmCpn inh, p53 reactivation, Eya2 phos inh, USP2a inh)
COc1ccc(NC(=O)Cn2cnc3c(nc4n3CCCCC4)c2=O)c(OC)c1	none (no result: MmCpn inh, p53 reactivation, Eya2 phos inh, Integrin act MD, USP2a inh)
Oc1cc(Nc2ccc(N3CCCCC3)cc2)cc2cccnc12	none (no result: p53 reactivation, ClpP mod, Integrin act MD)
CC(NC(=O)CN1C(=O)COc2ccc(S(=O)(=O)N3CCCCCC3)cc21)c1ccccc1 (centres undefined)	none (no result: MmCpn inh, p53 reactivation, Eya2 phos inh, Integrin act MD, USP2a inh)
Cc1ccc(C(=O)OCCN2CCN(c3ncc(C(F)(F)F)cc3Cl)CC2)cc1	ClpP mod 14µM
COc1ccc(Cn2nnnc2C(c2ccccc2)N2CCN(c3ccccc3)CC2)cc1 (centres undefined)	none (no result: MmCpn inh, p53 reactivation, Eya2 phos inh, Integrin act MD, USP2a inh)
O=C(O)CCc1nn2c3ccccc3n(CC(=O)c3ccccc3)c2nc1=O	ClpP mod 31.6µM
C[N+](C)(C)CCC(=O)N1C/C(=C/c2ccccc2)C(=O)/C(=C\c2ccccc2)C1	none (no result: MmCpn inh, p53 reactivation, Eya2 phos inh, USP2a inh)
CCCS(=O)(=O)N1CC(=O)N(c2cc(C)cc(C)c2)C(C)(C(=O)NC2CCCCCC2)C1 (centres undefined)	none (no result: MmCpn inh, p53 reactivation, Eya2 phos inh, Integrin act MD, USP2a inh)
CN(C)c1ccc(N=Cc2ccnc3ccccc23)cc1	none (no result: MmCpn inh, p53 reactivation, Eya2 phos inh, Integrin act MD, USP2a inh)
Cc1cc(Br)ccc1NC(=O)CN(C)C(=O)CSC(=S)N1CCCC1	ClpP mod 3.2µM
c1ccc2c(c1)Cn1c-2nc2ccccc21	p53 reactivation inconclusive, ClpP mod 25.1µM
COc1ccc2c(c1)C(=O)CC2	none (no result: MmCpn inh, p53 reactivation, Eya2 phos inh, Integrin act MD, USP2a inh)
CCOC(=O)N/N=C/c1cn(CCCOc2ccc(C)cc2)c2ccccc12	none
Cc1cccc(OCC(=O)NCC2(N3CCN(C)CC3)CCCCC2)c1C	none (no result: MmCpn inh, p53 reactivation, Eya2 phos inh, Integrin act MD, USP2a inh)
Cc1ccc2c(c1)CCCN2C(=O)c1cnn2c1NC(=C1CC1)C=C2C(F)F	none (no result: MmCpn inh, p53 reactivation, Eya2 phos inh, Integrin act MD, USP2a inh)
COc1ccccc1N1CCN(Cc2cc(=O)c(OCC(=O)Nc3ccccc3)co2)CC1	ClpP mod 25µM
Clc1ccccc1Cn1c(/C=C/c2ccco2)nc2ccccc21	ClpP mod 28µM
Cc1ccc(S(=O)(=O)NN2C(=O)c3ccccc3NC2(C)C)cc1	ClpP mod 15.8µM
O=C(NCCCc1nc2ccccc2n1Cc1cccc(Cl)c1)c1ccco1	none (no result: MmCpn inh, p53 reactivation, Eya2 phos inh, Integrin act MD, USP2a inh)
COc1ccc(C2Nc3ccccc3C(=O)N2Cc2ccco2)cc1COc1ccc(F)cc1 (centres undefined)	ClpP mod 25.1µM
CCN(CC)CCCNc1oc(-c2ccc(OC)c(OC)c2)nc1C#N	none
COc1ccc(CCNc2oc(Cc3ccccc3)nc2C#N)cc1OC	none
O=c1c2c(nc3cc(-c4cccc(F)c4)[nH]n13)CCC2	none (no result: ClpP mod)
CC(C)C(c1nnnn1Cc1ccccc1)N(CCCO)Cc1cc2cc3c(cc2[nH]c1=O)OCO3 (centres undefined)	ClpP mod 31.6µM
Cc1ccc2[nH]c(=O)c3cc(C(=O)NCCCN4CCC(C)CC4)sc3c2c1	ClpP mod 13µM (no result: MmCpn inh, p53 reactivation, Eya2 phos inh, Integrin act MD, USP2a inh)
CN(C(=O)c1cccs1)c1ccccc1C(=O)O	ClpP mod 20µM
CC[N+]1(CC)CC2=Cc3c(ccc4ccccc34)CC2C1 (centres undefined)	ClpP mod 25µM
COc1ccc(CN2CCNC(=O)C2CC(=O)NCCc2c[nH]c3ccccc23)c(OC)c1 (centres undefined)	Integrin act MD 10µM
Cc1ccccc1OCC(=O)NCC(=O)OCC(=O)c1ccc(F)cc1	none (no result: MmCpn inh, p53 reactivation, Eya2 phos inh, Integrin act MD, USP2a inh)
Cc1cccn2c(=O)cc(CSc3nnc(NC(=O)C(C)C)s3)nc12	none (no result: MmCpn inh, p53 reactivation, Eya2 phos inh, Integrin act MD, USP2a inh)
COc1ccc2oc(C(=O)OCC(=O)N(C)c3ccccc3)c(C)c2c1	none (no result: ClpP mod)
